Compounds with a hit are over-represented: about 1.5% of the library has one in this group of screens.
Coupling enz: inhibits coupling enzyme system, counter-screen for aldolase hits; 290,000 tested, 0.67% active; coupling enzyme system counterscreen, AmpLite Red fluorescence; activity change, negative = inhibition, % at 58.2 µM, hits read low; AID 2472; in the data active = activity change below about -30%
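Coupling enzymes only (glyceraldehyde-3-phosphate) + compound, at 57.5 uM final, 10 min RT; add substrate/coupling/AmpLite Red mix, 20 min RT; fluorescence ex 525/em 598 nm. Actives flag coupling-system interference.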
GALK inhibitor: galactokinase (human) inhibition. Purified GALK, Kinase-Glo residual ATP luminescence. AID 1868. P51570. Potency, µM (series often up to 57.5 µM), most hits filed as inhibitors. 270,000 tested, 0.007% active
Target sequence (P51570 whole entry, looked up): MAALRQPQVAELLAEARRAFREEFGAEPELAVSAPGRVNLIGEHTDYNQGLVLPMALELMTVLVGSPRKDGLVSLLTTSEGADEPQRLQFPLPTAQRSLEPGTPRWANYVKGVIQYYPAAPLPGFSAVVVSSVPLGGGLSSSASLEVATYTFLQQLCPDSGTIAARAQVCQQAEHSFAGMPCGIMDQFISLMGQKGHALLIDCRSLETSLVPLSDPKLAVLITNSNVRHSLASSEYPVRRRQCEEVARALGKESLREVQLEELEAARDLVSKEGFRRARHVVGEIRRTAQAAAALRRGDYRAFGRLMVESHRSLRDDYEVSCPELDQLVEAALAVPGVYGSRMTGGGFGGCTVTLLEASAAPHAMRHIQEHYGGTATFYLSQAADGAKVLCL
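Compounds were pin-transferred into ATP buffer (35 uM final), then GALK plus galactose (5 nM, 100 uM final) was added. After 1 h at room temperature, Kinase-Glo Plus was added and luminescence read after 10 min.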
rTrxR1 inhibitor: blocks rat thioredoxin reductase 1; O89049; recombinant rTrxR1, NADPH fluorescence consumption, selenite substrate; Potency, µM (top dose mostly 114 µM), most hits filed as inhibitors; 390,000 tested, 1% active; also: nearly all actives have a fitted effect of over 65% in size
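Rat TrxR1 (90 nM in the dispensed reagent) was pre-reduced with 400 uM NADPH for 5 min at room temperature, then incubated with compound for 15 min. After 400 uM selenite was added, NADPH fluorescence (Ex 340/Em 450 nm) was followed for 8 min.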
USP1 inh: USP1/UAF1 (human) deubiquitinase inhibition; recombinant USP1/UAF1, Ub-Rhodamine cleavage fluorescence; Potency, µM (series often up to 57.1 µM), hits mostly inhibitors; 390,000 tested, 0.23% active; also: nearly all actives have a fitted effect of over 60% in size
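1 nM enzyme complex + cpd, 15 min RT; start with Ub-Rho 150nM final; kinetic fluorescence ex 480/em 540, 6 reads q60 s. Buffer 50mM HEPES pH 7.8, 0.5mM EDTA, 0.1 mg/ml BSA, 1mM TCEP, 0.01% Tween-20.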
TrxR1 substrate: is turned over as a substrate by rat TrxR1. O89049. purified TrxR1 substrate turnover, NADPH consumption readout. Potency, µM (series often up to 114 µM). 390,000 tested, 0.01% active; also: nearly all actives have a fitted effect of over 50% in size
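Rat TrxR1, dispensed at 90 nM, was prereduced with 400 uM NADPH (final) for 5 min at ~22 deg C, then incubated with compound 15 min before 400 uM selenite. A first-read NADPH fluorescence drop versus no-compound background flagged substrates.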
Numbers stand for hits; n = inactive; u = inconclusive; x = no result given; ! = not confirmed by another sample; [ ] = another dose, or the depositor's remark. Unless noted, calls follow the shape of the dose curve; as a rule, active = well fitted curve in the direction sought with a large enough effect; inconclusive = small, poorly fitted or top-dose-only effect, or another doubt; inactive = no such curve, though single readings can be large; an effect the other way counts as inactive or inconclusive.

SMILES	Coupling enz	GALK inhibitor	rTrxR1 inhibitor	USP1 inh	TrxR1 substrate
COc1ccc(-c2ccnc3nc(Sc4ncc(C(F)(F)F)cc4Cl)nn23)cc1	n	n	n	n	n
O=[N+]([O-])c1ccc(S(=O)(=O)CC(CN2CCCCC2)N2CCCCC2)cc1 (stereo not given)	n	n	2.5µM	n	n
N#Cc1nc(-c2ccc(OCc3ccc(Cl)cc3)cc2)oc1N1CCCC1	x	x	n	x	n[0.0914 µM]
CSc1ccc(/C=C/c2ccnc3ccccc23)cc1	x	x	n[0.0914 µM]	x	n[0.0914 µM]
CN(CC(=O)Nc1ccccc1C(F)(F)F)Cc1c(O)ccc2ccccc12	n	n	u	n	n
Cc1ccc(NC(=O)NNS(=O)(=O)c2ccc(Br)cc2)cc1	n	n	n	n	n
Cc1scc(C(=O)NCc2ccco2)c1-c1ccccc1	n	n	14.1µM	n	n
C=CCNC1=C2C[C@@H](C)C[C@H](OC)[C@H](O)[C@@H](C)/C=C(\C)[C@H](OC(N)=O)[C@@H](OC)/C=C/C=C(\C)C(=O)NC(=CC1=O)C2=O	n	x	x	x	x
O=C(/C=C/c1ccc2c(c1)OCO2)c1cccs1	n	x	x	x	x
CN(C)c1ccc(/C=C2\C=Cc3ccccc32)cc1N	x	x	n	x	n
Cc1ccc(C(=O)Sc2cccccc2=O)cc1	n	x	0.631µM	n	n
CCCOc1ccc(N2C(=O)CC(SCC(N)C(=O)OCC)C2=O)cc1 (stereo not given)	n	n	n	n	n
O=C(O)c1ccc(Cl)c(S(=O)(=O)Nc2ccc3cn[nH]c3c2)c1	-71	n	n	n	n
O=C(c1ccco1)N1N=C(c2ccc(Cl)cc2)CC1c1ccco1 (stereo not given)	n	n	39.8µM	n	n
COc1ccc(C2CC(=O)Oc3c(C(CCN4CCOCC4)c4ccc5c(c4)OCO5)c(OC)cc(OC)c32)cc1 (stereo not given)	n	x	n	x	n
CCN=c1scc(C)n1/N=C/c1ccc(O)c(O)c1O	-37	n	n	n	n
CCOc1cc(C2Nc3ccccc3C(=O)N2Cc2ccco2)ccc1OCc1ccccc1Cl (stereo not given)	x	x	n	x	n
Cc1c(NC(=O)Nc2c(Cl)cccc2Cl)c(=O)n(-c2ccccc2)n1C	n	n	n	n	n
Cc1ccc(C(=O)N/C(=C\c2cn(C)c3ccccc23)C(=O)NCCCN2CCOCC2)cc1	x	n	n	n	n
O=C(O)CC(C(=O)O)N1C(=O)/C(=C/C=C/c2ccco2)SC1=S (stereo not given)	n	n	20µM	u	n
CC(C)C(=O)Nc1nnc(NC(=S)Nc2ccccc2)s1	n	n	10µM	n	n
CC(C)c1[nH]nc2c1C(Cc1ccccc1)C(C#N)=C(N)O2 (stereo not given)	n	n	17.8µM	n	n
NS(=O)(=O)c1ccc(NC(=S)NC(=O)c2cccs2)cc1	n	n	11µM	n	n
CCC1CC=CC2C1C(=O)N(Cc1ccccc1)C2c1cccc([N+](=O)[O-])c1 (stereo not given)	n	x	u	x	n
COc1ccc(OCc2cc(C(=O)N3CCC(OC)CC3)no2)c2ccccc12	x	n	n	u	n
SMILES	Coupling enz	GALK inhibitor	rTrxR1 inhibitor	USP1 inh	TrxR1 substrate
O=C(OCC(=O)N1N=C(c2ccc(Cl)cc2)CC1c1ccco1)c1cccnc1 (stereo not given)	x	x	7.08µM	n	n
Cc1ccccc1N=Cc1cccc(O)c1O	n	x	70.8µM	u	u
COC(=O)c1ccc(-c2nc(O)c(C)s2)cc1	n	n	n	n	n
O=C(C[n+]1c(Cl)cc(Cl)c2ccccc21)c1ccccc1	x	x	71µM	x	n
O=C1NC(=Nc2ccccc2)S/C1=C\C=C\c1ccco1	n	n	79.4µM	n	n
[N-]=C=C1C(=S)NC(=O)[C@H]([n+]2ccccc2)[C@H]1c1ccc(Cl)cc1	n	n	u	n	n
O=[N+]([O-])c1ccc2c(c1)Cc1cc(F)ccc1-2	x	x	n	n	n
Cc1ccc(C(=O)CCS(=O)(=O)c2ccc(Br)cc2)cc1	n	n	0.5µM	n	n
Cc1ccc(S(=O)(=O)N(C)CCN(C)c2nc(-c3cccs3)nc3ccccc23)cc1	x	x	n	x	n
COc1cc(C2c3c(n[nH]c3C)C(=O)N2c2ccc(Br)cc2)ccc1O (stereo not given)	n	n	7.9µM	n	n
O=S(=O)(NCC(c1cccs1)S(=O)(=O)c1ccccc1)c1ccccc1 (stereo not given)	x	x	0.56µM	n	n
O[C@@H]1CO[C@H]2C1OC[C@@H]2O (stereo not given in full)	n	x	x	x	x
O=c1cc(-c2ccccc2)oc2cc(O)c(O)c(O)c12	-45	x	n	n	n
Cc1cc(O)c(C=O)c2c1C(=O)Oc1c(COC(=O)/C=C/C(=O)O)c(O)c(C(=O)O)c(C)c1O2	n	x	x	x	x
Cc1ccc(S(=O)(=O)Nc2ccc(Br)cc2C(NCC(=O)O)c2ccccc2)cc1 (stereo not given)	n	n	n	n	n
CCC(=O)NC1=C(NC(C)c2ccccc2)C(=O)c2ccccc2C1=O (stereo not given)	-46.2	n	n	n	n
CN(C)CCC(=O)c1cccc(Br)c1	n	n	0.316µM	n	n
O=S(=O)(c1ccccc1Br)N1CCN(c2nc(-c3cccs3)nc3ccccc23)CC1	x	x	n	x	n
O=C(NNS(=O)(=O)c1ccccc1)c1ccc([N+](=O)[O-])cc1	n	n	n	n	n
N#Cc1c(N)sc(=S)c2c1CCCCC2	-33	n	n	u	n[11.4 µM]
O=C(C=Cc1cccnc1)c1ccccc1	x	x	28.2µM	n	n
N#C/C(=C/c1ccco1)C(N)=S	n	n	n	n	n
Cc1cc(O)c(C(=O)/C=C/c2ccc(Cl)cc2)c(=O)o1	n	n	n	n	n
Cc1ccc(S(=O)(=O)Oc2cccc(/C=N/n3cnnc3)c2)cc1	n	n	n	n	n
CCNc1ccc(/C=C2\C=Cc3ccccc32)cc1	x	x	u	x	n[0.0914 µM]
SMILES	Coupling enz	GALK inhibitor	rTrxR1 inhibitor	USP1 inh	TrxR1 substrate
Cc1c2cc(O)c(=O)cc-2oc2cc(O)c(O)cc12	-54!	n	n	u	n
Cc1nc2c(=O)n(C)c(=O)n(C)c2nc1Cl	n	n	2µM	n	n
Cc1cc(=O)oc2cc(OC(=O)c3ccccc3)ccc12	n	n	n	n	n
CCn1c(=O)c(NC(=O)c2ccccc2)c2n(c1=S)CCCCC2	-35	n	n	n	n
O=C1c2ccccc2-c2onc3ccc(NCCCn4ccnc4)c1c23	n	n	n	28µM	n
CC(C)C[C@H](NC(=O)CNC(=O)[C@H](CCC(N)=O)NC(=O)[C@H](CC(C)C)NC(=O)[C@H](CC(C)C)NC(=O)[C@H](CCCNC(=N)N)NC(=O)[C@H](CCC(N)=O)NC(=O)[C@H](CC(C)C)NC(=O)[C@H](CCCNC(=N)N)NC(=O)[C@H](C)NC(=O)CNC(=O)[C@H](CCC(=O)O)NC(=O)[C@H](CCCNC(=N)N)NC(=O)[C@H](CC(C)C)NC(=O)[C@H](CCCNC(=N)N)NC(=O)[C@H](CO)NC(=O)[C@H](CC(C)C)NC(=O)[C@H](CCC(=O)O)NC(=O)[C@H](CO)NC(=O)[C@@H](NC(=O)[C@H](Cc1ccccc1)NC(=O)[C@@H](NC(=O)CNC(=O)[C@H](CC(=O)O)NC(=O)[C@H](CO)NC(=O)[C@@H](N)Cc1cnc[nH]1)[C@@H](C)O)[C@@H](C)O)C(=O)N[C@H](C(N)=O)C(C)C	n	x	x	x	x
Cc1nc2ccc(NC(=S)NCCCO)cc2nc1C	-30.5	n	n	n	n
COC(=O)C1=C(C(=O)OC)[C@@H]2N(C)c3ccc(OC)cc3[C@@]23C[C@@H](C(=O)OC)N(S(=O)(=O)c2c(C)noc2C)C3=N1	n	x	x	x	x

High-throughput results (PubChem)
